Test results reported in the supplement of paper PMC6555819.

What was measured:
Assay in all cases: PBM binding z-score (relative to random genomic background probes); higher = stronger binding; sequences stand for … in GC…GCGATTGACAGCGTAGAATGAAGG
[1] = system: PPARg:RXRa DBDmut IVT, anti-RXR (DBD mutation: RXRa K156A/R161A, NR concentration 270 nM, RXRa partner concentration 90 nM)
Summary of the method: (§1)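 Scanned fluorescence from custom Agilent 4×180K protein-binding microarrays was regression-normalized. Binding z-scores use random background probes as reference. Ligand-free nuclear receptor dimers were incubated on the arrays for 1 h and detected with antibodies against each partner (one per run).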

[2] = system: PPARg:RXRa IVT, anti-PPARg (NR concentration 270 nM, RXRa partner concentration 90 nM)
Summary of the method: as §1

[3] = system: PPARg DBDmut:RXRa IVT, anti-PPARg (DBD mutation: PPARg1 K132A/R137A, NR concentration 270 nM, RXRa partner concentration 90 nM)
Summary of the method: as §1

[4] = system: PPARg DBDmut IVT, anti-PPARg (DBD mutation: PPARg1 K132A/R137A, NR concentration 270 nM)
Summary of the method: as §1

[5] = system: PPARg homodimer (NR concentration 180 nM)
Summary of the method: as §1

[6] = system: PXR:RXRa (NR concentration 270 nM, RXRa partner concentration 90 nM)
Summary of the method: as §1

[7] = system: PXR homodimer (NR concentration 270 nM)
Summary of the method: as §1

[8] = system: RARa:RXR (NR concentration 270 nM, RXRa partner concentration 90 nM)
Summary of the method: as §1

[9] = system: RARa homodimer (NR concentration 270 nM)
Summary of the method: as §1

[10] = system: RARb:RXRa (NR concentration 270 nM, RXRa partner concentration 90 nM)
Summary of the method: as §1

Sequence | PBM binding z-score [1] | PBM binding z-score [2] | PBM binding z-score [3] | PBM binding z-score [4] | PBM binding z-score [5] | PBM binding z-score [6] | PBM binding z-score [7] | PBM binding z-score [8] | PBM binding z-score [9] | PBM binding z-score [10]
TCTTGTAGATAAACAGGAGGTTAAGAAAGATCGA | 1.35 | 0.282 | 0.991 | 1.09 | 0.0399 | 0.748 | -0.0168 | 1.05 | 0.379 | 0.359
CCTACTGGGGCAAGGTTACCATAACGCACAGCCA | 4.78 | 5.52 | 2.27 | 0.765 | 2.66 | 0.3 | -0.0906 | 0.631 | 0.512 | 1.7
CCTTGCAGGCCAGGGTCACTCAAGCATTTCGCTT | 1.64 | 1.87 | -0.933 | -1.48 | 0.75 | 2.65 | -0.433 | 3.33 | -0.43 | 2.79
AGAACGAGGGCACGCTGAGTTGACAGCAGAGTAG | 3.94 | 3.77 | 1.38 | 0.377 | 0.462 | 1.46 | -0.0837 | 1.24 | -0.654 | 2.57
TGAATGAGGTTATAAGATCAGGGCACGTTGCAAA | 1.2 | 2.64 | 0.65 | 0.308 | 0.364 | 1.19 | -0.152 | 1.77 | 0.42 | 1.48
GATACAGGGTCAAGGCCATAGTACGCGTATTGAT | 2.5 | 4.05 | 0.702 | -0.195 | 1.64 | 3.94 | 0.404 | 4.65 | 0.823 | 4.41
TCTTGTAGATCAAGAAGGTTAAGAAAGCCTGAGT | 1.65 | 0.53 | -0.357 | 0.523 | 0.323 | 0.858 | 0.332 | 0.941 | 0.353 | 0.732
CCTAGCAGGCCAATCTGGGTCAATCAAGGCTTGA | 3.86 | 4.7 | -0.527 | -1.3 | 0.323 | 0.743 | -0.691 | 2.06 | -0.918 | 1.31
CCTAGCAGGCCACTCTGGGTCACTCAAGGCTTGA | 2.5 | 3.22 | -0.679 | -2.2 | 0.299 | 1.04 | -0.493 | 1.32 | -0.337 | 1.55
GGAACGAGGGCTAGTTGATAGCAGAGTTTGATGG | 0.122 | -0.508 | -0.313 | -0.827 | -0.214 | -0.534 | -0.283 | -0.627 | -0.525 | -0.19
GCGACTGGGCCAAAGCAGGTTACCATAAGGTTGG | 2.12 | 1.67 | -1.03 | -0.738 | -0.482 | -0.203 | -0.655 | 0.347 | -0.649 | -0.0107
TCGAGTAGGTTAGGGGCATTGAGAATGGCGTCGA | 1.85 | 1.45 | -1.19 | -0.696 | 1.3 | 0.449 | 0.233 | 0.211 | -0.562 | 1.03
ACAGACAGGTGATGAACGTAACTCAGGCTATCAT | -0.0291 | 0.144 | 0.839 | 0.504 | -0.201 | -0.104 | 0.276 | -0.047 | 0.235 | -0.0365
TCATATAGGTAGAGGTGAAAGTCGAACGATATGA | 2.29 | 2.16 | 2 | 0.275 | 0.614 | 0.78 | 0.269 | 1.22 | 0.173 | 1.31
TCTCGGAGGACACGAAGGCCAGAGCTTTCCAGAG | 1.5 | 0.0169 | -0.633 | -1.61 | -0.704 | -0.278 | -0.919 | -0.235 | -1.31 | 1.82
GCTCGGAGCACAAGGTCAGAGCTTTGTCCGTAGA | 0.516 | 0.181 | -1.55 | -1.25 | 0.0109 | 1.7 | -0.525 | 1.75 | -1.06 | 2.63
CTACCAAGGTGAACAAGGCCGTTGATTACTATTC | 2.3 | 2.16 | 0.257 | -0.28 | 0.346 | 0.327 | 0.451 | 0.868 | -0.304 | 1.59
CCTACTGGGCCAAAATGGTCATTGATGCCGATAA | 2.55 | 2.95 | -0.67 | -0.0275 | 0.212 | -0.439 | -0.289 | 0.45 | 0.0345 | 0.172
ATCTCTAGGTAACAAGTGCAGTGAAAGAGAGGAC | 2.78 | 2.62 | 1.24 | 0.573 | 0.521 | 0.133 | 0.353 | 0.0235 | 0.451 | 0.586
CCGACTGGGGCAAGTTTACCATAACGCACAGCCA | 3.19 | 2.78 | -0.473 | -0.469 | 0.332 | -0.0221 | 0.029 | 0.0414 | 0.4 | 1.02
TCATAAAGGTAAATGCTAGGTGAAAGTCCGATCT | 3.32 | 1.59 | 0.692 | 0.518 | 1.01 | 0.647 | 0.218 | 1.36 | 0.932 | 1.04
GATACAGGGTCAGCTAGAGGCGAGAGTATGGAAA | 1.45 | 2.17 | -0.6 | -0.459 | 1.77 | 2.25 | -0.498 | 3.52 | 0.0279 | 4.1
CCGACTGGGGCAAGGTTAGCATAACGCACAGCCA | 2.73 | 2.99 | -1.11 | -0.288 | 0.409 | -0.179 | -0.316 | -0.0446 | -0.606 | 1.22
TCTAGGTGGTCACGGAGGTCACACACGACGGGTA | 1.88 | 4.12 | 0.705 | 0.508 | 2.75 | 4.44 | 0.948 | 4.51 | 1.02 | 3.84
